GSH bead fluor: compound fluorescence on glutathione beads, profiling panel, artefact control, biophysical, 488/530 nm, flow cytometry. GSH beads flow cytometry, compound fluorescence 488/530 nm; stronger effect = higher value. fluorescence (KMESF) at 10 µM. 190,000 compounds, 0.25% hits. AID 1776, 2009; in the data active means fluorescence above about 89;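 further: glutathione beads carrying GST-tagged Bcl family fusion proteins plus one bare bead set; values are compound well signal with DMSO vehicle wells as background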
RGS8-Gao: RGS8-Galphao binding modulators, primary screen, biochemical, multiplexed bead flow cytometry; response (percent of control binding), % at 10 µM; actives lie on both sides; Guanine nucleotide-binding protein G(o) subunit alpha (Homo sapiens), P09471; 220,000 compounds, 0.34% hits; in the data active means response below about 60% or above about 140%; inactive means in between;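 further: Galphao activated as the GDP aluminium fluoride complex binding bead-coupled RGS8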
Avidin bead fluor: green autofluorescence of compounds with avidin beads – biophysical, 488/530 nm, flow cytometry, artefact control, profiling panel; compound fluorescence 488/530 nm; stronger effect = higher value; 220,000 compounds, 0.38% hits; fluorescence (KMESF) at 10 µM; in the data active means fluorescence above about 47
RGS16-Gao HTS: modulators of RGS16 binding to Galphao, primary screen, biochemical, human proteins, multiplexed bead flow cytometry; binding response (% of control), % at 10 µM; Regulator of G-protein signaling 16 (Homo sapiens) + Guanine nucleotide-binding protein …; 220,000 compounds, 0.38% hits; bead-based flow cytometry RGS16-Galphao binding, fluorescence; actives lie on both sides;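 further: Galphao activated by GDP with aluminum fluoride before binding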
RGS7-Gao reg: RGS7-Galphao binding modulators, primary screen, biochemical, multiplexed bead flow cytometry. Guanine nucleotide-binding protein G(o) subunit alpha (Homo sapiens), P09471. actives lie on both sides. binding response (% of control), % at 10 µM. 220,000 compounds, 0.35% hits. AID 1439, 2008; in the data active means binding response below about 49% or above about 150%; inconclusive means no clear call, values can overlap the other calls; inactive means in between;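 further: fluorescent Galphao held in activated GDP-AlF4 state binding bead-coupled RGS7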
RGS4-Gao reg: modulators of RGS4 binding to Galphao, primary screen, biochemical, multiplexed bead flow cytometry; actives lie on both sides; binding response (% of control), % at 10 µM; 220,000 compounds, 0.33% hits; in the data active means binding response below about 49% or above about 150%; inactive means in between;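 further: fluorescent Galphao activated with aluminum fluoride binding bead-coupled RGS4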
RGS4-Gao HTS: modulators of RGS–Galpha-o binding, primary screen, biochemical, multiplexed beads, flow cytometry, RGS4/7/8/16/19; RGS4–Galpha-o binding response, % at 10 µM; AID 1504, 2009; multiplexed bead flow cytometry; shares compounds with RGS16-Gao HTS; 1,600 compounds, 99% hits;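 further: fluorescently labeled Galpha-o bound to GDP with aluminium fluoride binding biotinylated RGS beads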
Avidin counter: disruption of biotin probe capture by avidin, counter-screen for RGS protein interaction modulators, biochemical, flow cytometry, bead-based; 1,700 tested, under 10 active; streptavidin beads, fluorescein-biotin binding; shares compounds with RGS16-Gao HTS; AID 1783, 2009; inhibition, % at 10 µM;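 active means inhibition above 50%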;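 further: median green fluorescence of gated singlet beads compared with DMSO control wells; 0% = DMSO wells and 100% = complete loss of bead fluorescence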
RGS8-Gao confirm: RGS8-Galphao binding modulators, confirmation, biochemical, multiplexed bead flow cytometry, single concentration; binding response (% of control), % at 10 µM; shares compounds with RGS16-Gao HTS; 1,700 compounds, 3% hits; bead-based flow cytometry RGS8-Galphao binding, fluorescence; actives lie on both sides; in the data active means binding response below about 72% or above about 130%; inactive means in between;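 further: Galphao activated as GDP AlF4 complex before binding bead RGS8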
RGS7-Gao confirm: RGS7-Galphao binding modulators, confirmation, biochemical, multiplexed bead flow cytometry, single concentration; shares compounds with RGS16-Gao HTS; bead-based flow cytometry RGS7-Galphao binding; actives lie on both sides; response (percent of control binding), % at 10 µM; 1,700 compounds, 7.8% hits; in the data active means response below about 75% or above about 130%; inactive means in between;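 further: fluorescent Galphao activated with GDP and aluminum fluoride binding bead-coupled RGS7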
RGS16-Gao conf: modulators of RGS16-Galphao protein binding, confirmation, biochemical, single concentration, multiplexed bead flow cytometry; shares compounds with RGS16-Gao HTS; response (% of control binding), % at 10 µM; 1,700 compounds, 4% hits; bead-based flow cytometry; actives lie on both sides; in the data active means response below about 74% or above about 130%; inactive means in between;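 further: Galphao activated as the GDP aluminium fluoride complex binding bead-coupled RGS16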
RGS4-Gao confirm: modulators of RGS4-Galphao protein binding, confirmation, biochemical, single concentration, multiplexed bead flow cytometry; shares compounds with RGS16-Gao HTS; actives lie on both sides; binding response (% of control), % at 10 µM; 1,700 compounds, 4% hits; AID 1840, 2009; in the data active means binding response below about 74% or above about 130%; inactive means in between
RGS19-Gao single: regulators of RGS19-Galphao binding, confirmation, biochemical, single point, multiplexed bead flow cytometry; shares compounds with RGS16-Gao HTS; bead-based flow cytometry RGS19-Galphao binding; actives lie on both sides; response (percent of control binding), % at 10 µM; 1,700 compounds, 5% hits; AID 1841, 2009; in the data active means response below about 50% or above about 160%; inactive means in between;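 further: 100% = no compound control and 0% = blank background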
Target sequence (P09471 whole entry, looked up): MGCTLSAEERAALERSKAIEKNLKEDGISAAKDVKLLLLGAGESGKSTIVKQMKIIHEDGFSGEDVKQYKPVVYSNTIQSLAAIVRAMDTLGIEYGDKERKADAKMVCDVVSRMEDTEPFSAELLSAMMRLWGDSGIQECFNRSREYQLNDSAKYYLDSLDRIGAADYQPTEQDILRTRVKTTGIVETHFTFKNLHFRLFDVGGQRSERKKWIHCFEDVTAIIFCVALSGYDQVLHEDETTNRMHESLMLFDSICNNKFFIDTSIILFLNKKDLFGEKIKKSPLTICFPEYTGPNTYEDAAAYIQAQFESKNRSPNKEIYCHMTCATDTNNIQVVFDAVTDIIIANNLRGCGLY
Target sequence (P49795 whole entry, looked up): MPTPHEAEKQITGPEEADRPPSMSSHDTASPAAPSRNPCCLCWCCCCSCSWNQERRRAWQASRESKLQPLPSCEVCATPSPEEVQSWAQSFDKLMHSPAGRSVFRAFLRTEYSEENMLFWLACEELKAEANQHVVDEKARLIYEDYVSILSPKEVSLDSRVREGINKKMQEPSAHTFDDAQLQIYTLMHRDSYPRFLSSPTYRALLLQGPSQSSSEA
An asterisk follows results filed as active; u = inconclusive; x = no result shown; [ ] = dose if it differs, or a comment. In the library only some 1.2% were active in any assay of this set; here they are far more common. Unless noted, how the calls were made is not given here.

SMILES	GSH bead fluor	RGS8-Gao	Avidin bead fluor	RGS16-Gao HTS	RGS7-Gao reg	RGS4-Gao reg	RGS4-Gao HTS	Avidin counter	RGS8-Gao confirm	RGS7-Gao confirm	RGS16-Gao conf	RGS4-Gao confirm	RGS19-Gao single
O=C(Nc1nnc(-c2ccc(F)cc2)o1)c1ccco1	x	88	6	73	u	71	x	x	x	x	x	x	x
CCC(=O)Nc1sc2c(c1C(N)=O)CCC2	22	12*	-2	-7.4*	7.2*	16*	x	-1	107	102	108	101	107
COc1ccc(C(CC(=O)O)NS(=O)(=O)c2ccc(C)cc2)cc1 (stereo not drawn)	17	99	32	97	101	99	x	x	x	x	x	x	x
Cc1ccc2oc(C(=O)NCc3ccc4c(c3)OCO4)c(C)c2c1	10	101	7	100	100	101	x	x	x	x	x	x	x
COc1ccc(CN2CSC(=S)N(Cc3ccc(OC)cc3)C2)cc1	x	104	5	105	u	104	x	x	x	x	x	x	x
Cc1nc(Cl)c(C(=O)NCCC(C)C)c(C)c1[N+](=O)[O-]	8	115	7	178*[activator]	107	105	105*	1	97	95	96	96	80
O=C(CCN(NC(=O)c1ccccc1)C1=NS(=O)(=O)c2ccccc21)NC1CCCCC1	22	101	13	108	103	105	x	x	x	x	x	x	x
CC1(C)Cc2c(sc(NC(=O)c3ccco3)c2C#N)CO1	13	2.6*	x	-105*	-35*	-105*	x	2	101	103	102	102	99
O=[N+]([O-])c1cc2c(cc1/C=N/n1c(-c3ccccn3)n[nH]c1=S)OCO2	2	72	6	-3.6*	84	86	86*	2	95	115	86	98	76
CCN(C(=O)CSc1nnc(-c2ccccc2Cl)n1C1CCCC1)C1CCS(=O)(=O)C1 (stereo not drawn)	10	110	12	845	105	121	x	x	x	x	x	x	x
CCCCn1c(CN2CCN(C)CC2)nc2ccccc21	25	100	10	99	99	101	x	x	x	x	x	x	x
CC(C)(C)NC(=O)NC(=O)COC(=O)c1cc[n+]([O-])cc1	22	121	207*	232	212*[activator]	126	126*	-1	100	96	101	99	103
